For some of these results: Entries with a potency or affinity are not part of this list.
What was measured:
Parameters in all cases: scale not given: direction of the effect not stated beside the values
[1] = target: Protein translocase subunit SecA (Escherichia coli (strain K12)) (UniProt P10408); assay: Assay to Identify E. coli SecA ATPase Inhibitors; assay type: functional; details: 30 µM
[2] = target: T1, Ubiquitin-activating enzyme e1, putative (Leishmania donovani (strain BPK282A1)) (UniProt E9BSI1); assay: Leishmania donovani Ubiquitin Activating Enzyme (LdE1); assay type: functional; details: 30 µM
T1 sequence (whole entry): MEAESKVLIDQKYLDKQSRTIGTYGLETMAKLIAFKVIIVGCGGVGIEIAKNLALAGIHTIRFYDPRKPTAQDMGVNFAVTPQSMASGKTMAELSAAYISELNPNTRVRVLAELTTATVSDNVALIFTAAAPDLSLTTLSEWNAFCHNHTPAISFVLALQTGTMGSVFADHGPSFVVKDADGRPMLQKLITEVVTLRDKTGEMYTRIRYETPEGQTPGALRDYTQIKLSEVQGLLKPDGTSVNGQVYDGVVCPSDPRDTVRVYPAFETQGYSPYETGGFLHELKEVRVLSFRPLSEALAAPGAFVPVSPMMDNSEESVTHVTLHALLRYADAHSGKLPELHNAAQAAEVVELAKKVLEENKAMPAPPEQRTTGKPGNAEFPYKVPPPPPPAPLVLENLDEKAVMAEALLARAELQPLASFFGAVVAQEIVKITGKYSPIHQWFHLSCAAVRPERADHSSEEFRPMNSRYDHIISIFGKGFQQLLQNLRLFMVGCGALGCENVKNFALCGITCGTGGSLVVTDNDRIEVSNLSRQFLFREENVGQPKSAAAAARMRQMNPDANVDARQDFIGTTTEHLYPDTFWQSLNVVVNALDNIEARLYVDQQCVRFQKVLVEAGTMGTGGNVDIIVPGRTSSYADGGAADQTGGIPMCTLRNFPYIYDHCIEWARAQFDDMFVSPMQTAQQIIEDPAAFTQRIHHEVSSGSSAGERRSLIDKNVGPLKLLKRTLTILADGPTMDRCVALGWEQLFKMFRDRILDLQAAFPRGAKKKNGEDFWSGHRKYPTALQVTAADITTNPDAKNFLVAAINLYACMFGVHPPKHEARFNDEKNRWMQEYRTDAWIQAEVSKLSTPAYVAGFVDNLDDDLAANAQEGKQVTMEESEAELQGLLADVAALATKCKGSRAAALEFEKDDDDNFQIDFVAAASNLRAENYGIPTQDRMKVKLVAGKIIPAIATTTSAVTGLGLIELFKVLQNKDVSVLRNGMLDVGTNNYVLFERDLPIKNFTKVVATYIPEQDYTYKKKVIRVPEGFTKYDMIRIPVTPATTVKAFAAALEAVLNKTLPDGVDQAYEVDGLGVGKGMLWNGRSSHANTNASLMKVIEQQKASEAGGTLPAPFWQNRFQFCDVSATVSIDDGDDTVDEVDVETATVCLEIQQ

[3] = target: AMP-activated protein kinase, AMPK (Homo sapiens) (UniProt P54646+O43741+P54619+Q9UGJ0+Q9Y478+Q13131+Q9UGI9); assay: AMP-dependent Kinase enzyme assay. An in vitro enzyme assay that detects ADP turnover that is directly proportional to AMPK activity. This uses naive AMPK that is activated during the assay with MK-8722; assay type: functional; details: 30 µM
[4] = target: Sialic acid-binding Ig-like lectin 9 (Homo sapiens) (UniProt Q9Y336); assay: Hs-Siglec9 ALPHAscreen SOP 20170721; details: 10 µM
[5] = system: Trypanosoma cruzi; assay: Trypanosoma cruzi phosphomannomutase and mannose-1-phosphate guanylyltransferase assay; assay type: functional; details: 10 µM
[6] = target: T2, Arginase-2, mitochondrial (Homo sapiens) (UniProt P78540); assay: in vitro enzyme assay to detect the production of urea directly proportional to the activity of Arginase II; assay type: functional; details: 33.3 µM; further: in the data most compounds retested in dose-response had high values
T2 sequence (whole entry): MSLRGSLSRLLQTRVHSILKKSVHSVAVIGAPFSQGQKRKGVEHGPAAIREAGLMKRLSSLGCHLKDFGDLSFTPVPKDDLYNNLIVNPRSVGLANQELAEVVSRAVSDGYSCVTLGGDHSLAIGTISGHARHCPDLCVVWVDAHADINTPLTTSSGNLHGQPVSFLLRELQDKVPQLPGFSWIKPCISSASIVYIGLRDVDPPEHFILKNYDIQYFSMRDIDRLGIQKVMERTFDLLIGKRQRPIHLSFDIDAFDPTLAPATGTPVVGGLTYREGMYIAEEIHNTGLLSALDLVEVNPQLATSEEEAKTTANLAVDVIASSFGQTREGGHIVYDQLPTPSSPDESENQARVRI

[7] = target: T3, Proteasome subunit beta (Trypanosoma cruzi) (UniProt O96673); assay: Trypanosoma cruzi proteasome chymotrypsin-like activity (TcProtChymo) assay.; further: in the data most compounds retested in dose-response had high values; assay type: functional; details: 9.37 µM
T3 sequence (whole entry): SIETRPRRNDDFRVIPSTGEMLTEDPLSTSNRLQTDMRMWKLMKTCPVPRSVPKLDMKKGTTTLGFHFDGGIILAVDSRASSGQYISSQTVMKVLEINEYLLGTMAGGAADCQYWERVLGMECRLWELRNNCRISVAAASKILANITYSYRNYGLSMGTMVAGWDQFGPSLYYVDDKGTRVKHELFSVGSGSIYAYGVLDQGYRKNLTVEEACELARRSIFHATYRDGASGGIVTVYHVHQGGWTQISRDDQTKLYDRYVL

[8] = organism: Homo sapiens; assay: To identify inhibition of the IFN signalling (Jak-Stat) pathway via expression of an eGFP reporter gene under the control of an IFN-stimulated response element (ISRE) containing MxA promoter.; assay type: functional; details: 30 µM
[9] = target: T4, Tyrosyl-tRNA synthetase, putative (Trypanosoma cruzi (strain CL Brener)) (UniProt Q4DSP6); assay: Trypanosoma cruzi tyrosyl tRNA synthetase (TcYRS) _High Tyrosine SOP; assay type: functional; details: 30 µM; further: in the data most compounds retested in dose-response had high values
T4 sequence (whole entry): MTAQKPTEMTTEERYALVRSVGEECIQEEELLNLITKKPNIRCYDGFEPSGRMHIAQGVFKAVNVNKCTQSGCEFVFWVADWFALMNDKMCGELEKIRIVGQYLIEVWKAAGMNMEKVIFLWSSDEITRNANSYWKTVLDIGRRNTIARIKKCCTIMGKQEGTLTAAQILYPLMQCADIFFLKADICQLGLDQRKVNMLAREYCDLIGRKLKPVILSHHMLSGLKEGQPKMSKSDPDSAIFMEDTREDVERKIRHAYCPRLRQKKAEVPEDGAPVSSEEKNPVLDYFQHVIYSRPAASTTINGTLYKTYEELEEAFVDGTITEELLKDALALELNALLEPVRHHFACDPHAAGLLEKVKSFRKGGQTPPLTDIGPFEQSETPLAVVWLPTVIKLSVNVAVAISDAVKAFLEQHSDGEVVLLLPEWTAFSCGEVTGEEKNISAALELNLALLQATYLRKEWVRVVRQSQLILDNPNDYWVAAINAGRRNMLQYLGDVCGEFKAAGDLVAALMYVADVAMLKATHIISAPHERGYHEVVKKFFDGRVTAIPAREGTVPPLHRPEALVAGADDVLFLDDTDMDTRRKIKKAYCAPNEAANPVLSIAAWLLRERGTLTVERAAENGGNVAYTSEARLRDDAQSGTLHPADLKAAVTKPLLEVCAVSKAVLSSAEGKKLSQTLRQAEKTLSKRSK

[10] = target: T4, Tyrosyl-tRNA synthetase, putative (Trypanosoma cruzi (strain CL Brener)); assay: Trypanosoma cruzi tyrosyl tRNA synthetase (TcYRS) SOP; assay type: functional; details: 30 µM
[11] = target: Chromo domain-containing protein 1 (Saccharomyces cerevisiae (strain ATCC 204508 / S288c) (Baker's yeast)) (UniProt P32657); assay: ScCHD-1 Enzyme Inhibition Assay; assay type: functional; details: 30 µM; further: in the data most compounds retested in dose-response had high values
Sequence of Chromo domain-containing protein 1 (Saccharomyces cerevisiae (strain ATCC 204508 / S288c) (Baker's yeast)) (P32657 whole entry, the tested form may be a part): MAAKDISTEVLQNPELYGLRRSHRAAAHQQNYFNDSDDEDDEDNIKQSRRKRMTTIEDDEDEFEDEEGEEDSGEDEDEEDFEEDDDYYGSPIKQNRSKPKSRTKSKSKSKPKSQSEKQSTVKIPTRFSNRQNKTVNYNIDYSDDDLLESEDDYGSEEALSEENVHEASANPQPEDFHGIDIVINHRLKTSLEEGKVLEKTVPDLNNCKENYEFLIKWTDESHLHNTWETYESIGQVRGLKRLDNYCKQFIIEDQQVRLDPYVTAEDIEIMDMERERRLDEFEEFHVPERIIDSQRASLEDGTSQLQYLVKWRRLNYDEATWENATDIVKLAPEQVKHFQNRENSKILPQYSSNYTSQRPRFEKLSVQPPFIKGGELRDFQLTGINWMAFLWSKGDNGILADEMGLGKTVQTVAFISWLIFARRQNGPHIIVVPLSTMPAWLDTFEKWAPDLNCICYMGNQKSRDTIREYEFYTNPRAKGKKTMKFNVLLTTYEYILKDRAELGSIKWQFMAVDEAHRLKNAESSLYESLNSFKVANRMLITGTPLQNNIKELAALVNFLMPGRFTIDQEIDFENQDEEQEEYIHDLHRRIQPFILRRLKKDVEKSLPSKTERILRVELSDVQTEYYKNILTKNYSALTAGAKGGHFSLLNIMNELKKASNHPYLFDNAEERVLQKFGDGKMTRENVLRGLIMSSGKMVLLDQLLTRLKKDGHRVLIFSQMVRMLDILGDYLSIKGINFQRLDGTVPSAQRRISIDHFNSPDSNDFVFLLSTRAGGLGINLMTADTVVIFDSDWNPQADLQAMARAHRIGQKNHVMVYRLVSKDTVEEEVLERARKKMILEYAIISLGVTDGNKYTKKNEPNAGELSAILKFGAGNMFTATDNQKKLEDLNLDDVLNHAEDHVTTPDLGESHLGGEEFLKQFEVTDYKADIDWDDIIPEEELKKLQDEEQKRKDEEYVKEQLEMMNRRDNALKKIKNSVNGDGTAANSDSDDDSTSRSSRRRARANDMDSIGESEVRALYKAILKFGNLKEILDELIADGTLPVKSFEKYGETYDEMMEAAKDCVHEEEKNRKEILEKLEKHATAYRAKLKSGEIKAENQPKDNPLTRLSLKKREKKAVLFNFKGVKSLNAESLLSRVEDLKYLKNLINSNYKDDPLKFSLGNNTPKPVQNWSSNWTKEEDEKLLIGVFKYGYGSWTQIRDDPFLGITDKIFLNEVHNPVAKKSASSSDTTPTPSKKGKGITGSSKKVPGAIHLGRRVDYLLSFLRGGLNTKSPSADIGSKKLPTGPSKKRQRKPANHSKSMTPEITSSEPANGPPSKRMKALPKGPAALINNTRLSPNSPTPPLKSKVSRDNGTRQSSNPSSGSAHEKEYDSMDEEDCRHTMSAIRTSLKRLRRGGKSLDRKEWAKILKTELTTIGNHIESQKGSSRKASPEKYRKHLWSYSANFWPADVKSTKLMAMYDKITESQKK

Sequence of Sialic acid-binding Ig-like lectin 9 (Homo sapiens) (Q9Y336 whole entry): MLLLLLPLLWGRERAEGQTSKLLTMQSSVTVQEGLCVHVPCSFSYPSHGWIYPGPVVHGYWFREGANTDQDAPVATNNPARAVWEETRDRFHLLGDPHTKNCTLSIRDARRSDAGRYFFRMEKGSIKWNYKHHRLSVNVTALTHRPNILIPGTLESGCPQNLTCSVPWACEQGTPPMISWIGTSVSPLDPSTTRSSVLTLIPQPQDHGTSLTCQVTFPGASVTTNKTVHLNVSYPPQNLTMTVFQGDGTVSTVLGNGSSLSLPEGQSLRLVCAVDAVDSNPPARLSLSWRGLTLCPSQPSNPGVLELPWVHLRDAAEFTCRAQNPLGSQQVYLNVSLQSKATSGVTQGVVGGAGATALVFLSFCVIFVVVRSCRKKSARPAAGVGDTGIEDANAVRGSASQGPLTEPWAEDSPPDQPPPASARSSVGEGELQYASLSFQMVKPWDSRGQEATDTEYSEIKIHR
Sequence of Protein translocase subunit SecA (Escherichia coli (strain K12)) (P10408 whole entry): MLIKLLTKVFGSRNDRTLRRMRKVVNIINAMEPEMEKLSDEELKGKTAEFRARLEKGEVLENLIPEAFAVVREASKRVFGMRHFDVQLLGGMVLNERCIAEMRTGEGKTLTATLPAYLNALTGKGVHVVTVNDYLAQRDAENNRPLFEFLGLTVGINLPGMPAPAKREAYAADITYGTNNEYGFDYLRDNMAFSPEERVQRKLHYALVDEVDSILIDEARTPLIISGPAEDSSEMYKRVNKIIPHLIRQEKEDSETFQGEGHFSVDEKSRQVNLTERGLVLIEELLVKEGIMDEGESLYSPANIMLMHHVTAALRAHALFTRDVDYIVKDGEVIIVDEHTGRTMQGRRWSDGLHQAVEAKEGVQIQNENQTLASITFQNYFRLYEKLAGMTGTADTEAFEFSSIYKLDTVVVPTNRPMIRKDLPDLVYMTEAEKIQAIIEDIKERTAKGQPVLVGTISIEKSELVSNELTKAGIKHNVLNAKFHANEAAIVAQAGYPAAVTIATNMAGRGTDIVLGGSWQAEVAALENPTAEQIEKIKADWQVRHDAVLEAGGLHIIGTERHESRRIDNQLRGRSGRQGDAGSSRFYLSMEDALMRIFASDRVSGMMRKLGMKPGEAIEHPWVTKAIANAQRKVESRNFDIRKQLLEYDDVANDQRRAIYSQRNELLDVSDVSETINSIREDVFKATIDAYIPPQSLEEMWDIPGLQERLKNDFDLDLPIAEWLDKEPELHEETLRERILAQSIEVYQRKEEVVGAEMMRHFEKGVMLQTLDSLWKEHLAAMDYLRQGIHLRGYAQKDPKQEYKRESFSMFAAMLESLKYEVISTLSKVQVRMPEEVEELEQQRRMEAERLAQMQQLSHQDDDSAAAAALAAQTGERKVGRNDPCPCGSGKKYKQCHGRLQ

Row | Structure (SMILES) | Percent Effect [1] [%] | Percent Effect [2] [%] | Percent Effect [3] [%] | Percent Effect [4] [%] | Percent Effect [5] [%] | Percent Effect [6] [%] | Percent Effect [7] [%] | Percent Effect [8] [%] | Percent Effect [9] [%] | Percent Effect [10] [%] | Percent Effect [11] [%]
1 | CC(=O)N1CCOCC2(CCN(Cc3ccc(C)s3)CC2)C1 | -3.46 | 10.7 | -5.5 | -0.245 | 6.37 | -51.8 | 2.91 | -1.39 | 4.17 | 5 | -7.22
2 | Cc1nc(C)n(CC2CCCN2CC(=O)NCCc2ccccc2)n1 (stereo unspecified) | 0.351 | 0 | 2.9 | 4.24 | 1.37 | 1.36 | 12.4 | -18.8 | 1.07 | 2.5 | -5.02
3 | Cc1nc(CC(=O)N2CCCCC2c2ccn3ccnc3n2)cs1 (stereo unspecified) | -1.88 | -4.05 | 11.6 | 4.95 | -1.78 | -3.02 | 12.6 | 7.12 | -1.07 | 1.3 | -15.1
4 | Cc1cn2c(n1)CCC(NC(=O)CCn1cncn1)C2 (stereo unspecified) | -8.14 | 5.26 | -6.54 | -5.36 | -3.64 | -2.88 | 10.4 | -0.843 | -1.48 | 1.24 | 7.18
5 | COc1c(CNCc2ccc(CN(C)C)cc2)c(C(C)C)nn1C | 2.77 | -5.26 | 5.16 | 1.34 | -1.5 | 3.45 | 2.34 | 11.8 | -0.49 | 4.88 | -1.54
6 | OC(COCc1ccc(Cl)cc1)CN1CCC(c2ccn[nH]2)CC1 (stereo unspecified) | -3.72 | 20.2 | -9.18 | -2.48 | 7.27 | -3.04 | 3.03 | -5.57 | 5.42 | 26.6 | -7.16
7 | CCOc1ccccc1-c1noc(CN2CCCC(O)C2)n1 (stereo unspecified) | -8.22 | 0 | -0.175 | -2.29 | 7.54 | -1.47 | 1.54 | -2.84 | 0.952 | 7.06 | -13.3
8 | Cc1cnn(CCNCC(O)COc2ccc(Cl)cc2)c1 (stereo unspecified) | -3.71 | 10.1 | 0.158 | 12.9 | 3.12 | 0.76 | -1.88 | -3.16 | 3.45 | 8.86 | -2.04
9 | CCNC(=O)[C@@H]1C[C@@H](NC(=O)Cc2ccccn2)CN1CCCSC | -5.92 | 0 | 1.44 | -0.868 | -4.37 | -1.2 | 6.42 | 5.01 | 0 | -3.7 | 0.131
10 | Cc1occc1C(=O)N1CCC2(CCC2NC(=O)c2ccn(C)c2)CC1 (stereo unspecified) | -5.67 | 8.11 | 3.15 | -1.3 | 4.79 | -3.5 | 12 | -2.79 | 6.49 | 15.4 | 3.75
11 | CC(C)Cc1cc(C(=O)NCc2nnc[nH]2)[nH]n1 | -3.85 | 7.89 | 11.2 | 7.63 | -3.02 | -4.73 | 13.1 | -0.467 | 1.06 | -2.6 | -1.14
